# The supplement of paper PMC12067093, “Discovery and optimisation of a covalent ligand for TRIM25 and its application to targeted protein ubiquitination” (Chemical Science, 2025)
# The full data set covers some 21,000 targets. This sample favours those with the largest changes.
# Biological target: PYCR1_P32322_95_HIVVSCAAGVTISSIEK (UniProt P32322)
# Assay: probe-labelled cysteine peptide fold change vs DMSO (competition) (log2 fold change); higher = less target engagement (more negative = stronger competition)
# Settings: THP-1, incubation time: 4 h
# 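Note: competitive chemoproteomic profiling in live THP-1 cells with an iodoacetamide desthiobiotin (IA-DTB) probe, comparing probe-labelled peptide intensities in compound-treated cells against DMSO-treated controls.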
smiles,measurement,setting,value
CC1Cc2ccccc2N1C(=O)C1CCCN(C(=O)CCl)C1 (mixture of isomers) [TRIM25 ligand 11 (diastereomer mixture)],probe-labelled cysteine peptide fold change,10 µM,0.0152
same,probe-labelled cysteine peptide fold change,50 µM,0.0688
